PubChem BioAssay AID1117361 (Southern Research Institute, 2015)
In all, about 3,600 compounds went through this assay and about 900 (25%) were called active. No rule for the calls is given here. These entries were drawn from the full list. Entries with a potency or affinity are not part of this list.

These compounds were tested against Protein Tat (Human immunodeficiency virus type 1 group M subtype B (isolate HXB2)) (UniProt P04608) (assay: HIV-1 Tat–TAR interaction blockers – biochemical, fluorescence polarization, FAM-labeled TAR RNA, counter-screen for Vif-APOBEC3G degradation inhibitor project, dose response (AID 1117361)). Conditions: Tat-TAR RNA binding; series mostly up to 100 µM.
CC(C)OC(=O)/C(=C\C=C\c1ccccc1)NC(=O)c1ccccc1 was tested, and the outcome was “inactive”. O=C(CCc1ccc(S(=O)(=O)N2CCOCC2)cc1)OCc1nc2ccccc2s1 was tested, and the outcome was “inactive”. In the case of O=C1c2ccccc2C(Nc2ccc(F)c(Cl)c2)N1c1ccccn1 (centres undefined), the outcome was “inactive”. For CCn1c(SCC(=O)n2c(C)c(C)c3ccccc32)nnc1-c1ccco1, the outcome was “inactive”. NC(=O)c1ccccc1NC(=O)/C=C/c1ccc(Cl)cc1 was tested, and the outcome was “inactive”. With CCCCC(=O)Nc1ccc(NC(=O)c2ccc3c(c2)OCO3)cc1OC the outcome was “inactive”. For CCn1c(-c2csc(-c3ccc(Cl)cc3)n2)n[nH]c1=S, the outcome was “inactive”. With COc1ccc(N2CCC(CNS(=O)(=O)c3cccc(C(F)(F)F)c3)C2)cc1 (centres undefined) the outcome was “inactive”. In the case of COc1ccc(NC(=O)CN2CCN(c3ccc(F)cc3)CC2)cc1Cl, the outcome was “inactive”. For COc1ccc(-c2nc(C#N)c(NCc3ccccc3Cl)o2)cc1OC, the outcome was “inactive”. With O=C(c1cccc(C(F)(F)F)c1)C1CCCN(C(=O)CCCN2CCCC2=O)C1 (centres undefined) the outcome was “inactive”. For CCc1nnc(NC(=O)c2ccc(-c3ccccc3Cl)o2)s1, the outcome was “inactive”. For CCOC(=O)C1CC(CN2C(=O)c3ccccc3C2=O)OC1=O (centres undefined), the outcome was “inactive”. With CCOC(=O)c1c(C)nn(Cc2cccc(Cl)c2)c1N the outcome was “inactive”. In the case of Nc1ncnc2c1cnn2C1CCCCC1, the outcome was “inactive”. In the case of COc1ccccc1N1CCN(CCc2n[nH]c(=S)n2-c2ccccc2)CC1, the outcome was “inactive”. S=c1[nH]nc(COc2ccc(Cl)cc2)n1Cc1ccccc1 was tested, and the outcome was “inactive”. In the case of O=C1N(Cc2cccnc2)C[C@@H]2C[C@@H](c3ccc4nsnc4c3)N3CCC[C@@]123, the outcome was “inactive”. For COc1cccc(C(=O)N2CCN(Cc3nc(CC4CC4)no3)CC2)c1, the outcome was “inactive”. In the case of O=C1CCCC(O)=C1C=Nc1ccc(O)cc1, the outcome was “inactive”. With COc1ccc(N=CC2=C(O)CCCC2=O)cc1 the outcome was “inactive”. For CC1CN(C(=O)COC(=O)Cc2ccc(Cl)cc2)CC(C)O1 (centres undefined), the outcome was “inactive”. For CCCCn1c(C)nc2c(=O)n(C)c(=O)[nH]c21, the outcome was “inactive”. In the case of CCN(CC)CCN1C(=O)C(=O)/C(=C(/O)c2ccc(C)cc2)C1c1ccncc1 (centres undefined), the outcome was “inactive”. CN(C1CCCCC1)S(=O)(=O)c1cccc(C(=O)OCC(=O)NC2CCCc3ccccc32)c1 (centres undefined) was tested, and the outcome was “inactive”. In the case of CC(OC(=O)/C=C/c1ccco1)C(=O)NC1CCCCC1 (centres undefined), the outcome was “inactive”. In the case of CCCc1nc2ccccc2c(C(=O)OCC(=O)N2CCc3ccccc32)c1CC, the outcome was “inactive”. With Cc1nc2ccc(NC(=O)c3cc(S(=O)(=O)N4CCOCC4)ccc3C)cc2s1 the outcome was “inactive”. With COc1ccc(OCCOC(=O)c2cccc(-n3cnnn3)c2)cc1 the outcome was “inactive”. COc1ccc(C(C)(C)C)cc1NC(=O)C1C2C=CC(C2)C1C(=O)O (centres undefined) was tested, and the outcome was “inactive”. With Cc1nc2nc(-c3ccco3)nn2c(C)c1Cl the outcome was “inactive”. For O=C(Nc1nc(-c2ccco2)c(-c2ccco2)s1)c1ccc(F)cc1F, the outcome was “inactive”. With CC1CCc2nc(NC(=O)c3ccco3)sc2C1 (centres undefined) the outcome was “inactive”. In the case of Cc1cc(-c2ccco2)n(-c2ccccc2)n1, the outcome was “inactive”. With c1coc(-c2nc3nc4ccccc4n3nc2-c2ccco2)c1 the outcome was “inactive”. For O=C1CN(C(=O)COC(=O)c2oc3ccccc3c2COc2ccccc2)c2ccccc2N1, the outcome was “inactive”. For Cc1cc(C(=O)Nc2c(C)cccc2C)n(-c2ccccc2)n1, the outcome was “inactive”. For Cc1ccc(NC(=O)CSc2nnc([C@H](C)NC(=O)OC(C)(C)C)o2)c(C)c1, the outcome was “inactive”. For Cn1c2ccccc2c2c(C(=O)O)cn(C3CCCC3)c(=O)c21, the outcome was “inactive”. In the case of CCC(=O)N1CCc2cc(S(=O)(=O)NCCC(=O)NC3CCCc4ccccc43)ccc21 (centres undefined), the outcome was “inactive”. In the case of COc1ccc(N(C(=O)c2ccco2)S(=O)(=O)c2cc(Cl)c(Cl)cc2Cl)cc1, the outcome was “inactive”. O=C(O)CCC(=O)NNC(=O)CCC(=O)NCc1ccccc1 was tested, and the outcome was “inactive”. In the case of CC(c1ccccc1)N(C)CC(=O)NC(=O)NCCC1=CCCCC1 (centres undefined), the outcome was “inactive”. For O=C(NCc1cccs1)c1ccc2c(c1)ncn2C1CCCC1, the outcome was “inactive”. In the case of Cc1cccc2c1N(CCCOc1ccc(C(C)(C)C)cc1)C(=O)C2=O, the outcome was “inactive”. CCOC(=O)c1cc2sc(C)cc2n1CC(=O)N1CCN(C(=O)c2ccco2)CC1 was tested, and the outcome was “inactive”. O=C(CSc1nc2cc(Cl)ccc2s1)N1CCN(C(=O)c2ccco2)CC1 was tested, and the outcome was “inactive”. With COc1ccccc1CN(C)C(=O)CN1CCN(C(=O)c2cccs2)CC1 the outcome was “inactive”. Cc1nn(-c2ccccc2)c(C)c1/C=N/NC(=O)c1cc(-c2ccccc2)n[nH]1 was tested, and the outcome was “inactive”. COc1ccccc1NS(=O)(=O)c1cccc2cccnc12 was tested, and the outcome was “inactive”. With Cn1c(=O)cc(NCc2ccccc2)[nH]c1=O the outcome was “inactive”. O=C(NCC1CCCO1)C1CCCN(Cc2cnn(-c3ccccc3)c2-n2cccc2)C1 (centres undefined) was tested, and the outcome was “inactive”. Cc1ccc2[nH]c(=O)c(CN(Cc3ccco3)C(=O)c3ccncc3)cc2c1 was tested, and the outcome was “inactive”. With COc1ccc2nc3oc(C(=O)N4CCCCC4)cc3cc2c1 the outcome was “inactive”. In the case of Cc1ccc(NC(=O)COc2ccccc2C(=O)Nc2ccccc2)cc1Cl, the outcome was “inactive”. COc1cc(NC(=O)Cc2ccccc2)cc(OC)c1 was tested, and the outcome was “inactive”. In the case of O=C(CCCCCCC(=O)NCc1ccccc1)NCc1ccccc1, the outcome was “inactive”. For CC(C)Cn1c2c(c(O)c(C(=O)Nc3nccs3)c1=O)CCCC2, the outcome was “inactive”. With COc1ccc(-c2[nH]c3ccccc3c2SCCN)cc1 the outcome was “inactive”. With Cc1nnc(N2CCc3ccccc3C2)[nH]c1=O the outcome was “inactive”. With CCS(=O)(=O)N1CCC(C(=O)NCc2cccc(OC)c2)CC1 the outcome was “inactive”. In the case of COc1cccc(CC(=O)Nc2nccs2)c1, the outcome was “inactive”. With O=C(Cn1cnc2ccccc2c1=O)c1cccs1 the outcome was “inactive”. CN(C)c1nc(N)nc(CSc2ncc(Cl)cc2Cl)n1 was tested, and the outcome was “inactive”. For Cc1ccccc1CCNC(=O)c1ccc(Cl)c(S(=O)(=O)N2CC(C)OC(C)C2)c1 (centres undefined), the outcome was “inactive”. For COc1ccccc1-n1cnc2cc(NCc3cccs3)ccc21, the outcome was “inactive”. For COc1ccc(S(=O)(=O)N2CCCCCC2)cc1C(=O)OCC(=O)NC(N)=O, the outcome was “inactive”. In the case of Cn1c(NC(=O)c2cccs2)cc(=O)n(C)c1=O, the outcome was “inactive”. For CSc1nc2ccc3nc(NC(=O)c4cccs4)sc3c2s1, the outcome was “inactive”. For COc1cccc(C(=O)CSc2nc3ccccc3n2CC(=O)N2CCOCC2)c1, the outcome was “inactive”. CCCCCCn1c(SCC(=O)c2c(N)n(C)c(=O)n(C)c2=O)nc2ccccc21 was tested, and the outcome was “inactive”. CN(CC(=O)NCCc1ccccc1)S(=O)(=O)c1cccs1 was tested, and the outcome was “inactive”. With O=C1CCCC2=C1C(c1ccco1)Nc1ccc3ccccc3c12 (centres undefined) the outcome was “inactive”. COc1ccc(Br)cc1C1CC(=O)N2CN(Cc3ccccc3)CSC2=C1C#N (centres undefined) was tested, and the outcome was “inactive”. COc1ccc(C2CC(=O)N3CN(c4ccc(C)c(Cl)c4)CSC3=C2C#N)cc1 (centres undefined) was tested, and the outcome was “inactive”. In the case of CCOC(=O)CCN(Cc1sccc1C)S(=O)(=O)c1ccc(F)cc1, the outcome was “inactive”. In the case of Cc1ccnc(NC(=O)c2ccc(Cl)c(S(=O)(=O)N3CCCC3)c2)c1, the outcome was “inactive”. For COc1ccc(NC(=O)Cn2c(=O)sc3ccccc32)cc1, the outcome was “inactive”. With COc1ccc(Cc2nnc(NC(=O)CSc3ccccc3)s2)cc1 the outcome was “inactive”. With C[C@@H]1CCCCO[C@H](CN(C)C(=O)c2ccccc2)[C@@H](C)CN([C@H](C)CO)C(=O)c2cc(NC(=O)NC3CCCCC3)ccc2O1 the outcome was “inactive”. CCOc1ccc(-n2c(=O)c3c(C)c(C)sc3n(CC(=O)NCc3ccco3)c2=O)cc1 was tested, and the outcome was “inactive”. In the case of Cc1cccc(NC(=O)Cn2c(=O)n(Cc3ccco3)c(=N)c3c4c(sc32)COC(C)(C)C4)c1, the outcome was “inactive”. For CCOC(=O)c1cc([N+](=O)[O-])cc([N+](=O)[O-])c1Sc1ncnc2nc[nH]c12, the outcome was “inactive”. In the case of CCCCn1c(N)c(N(CCC(C)C)C(=O)C2=NN(c3cc(C)ccc3C)C(=O)CC2)c(=O)[nH]c1=O, the outcome was “inactive”. With CC(=O)N(C1=C(Cl)C(=O)c2ccccc2C1=O)c1ccc(C(=O)O)cc1 the outcome was “inactive”. CCC(C(=O)OCC(=O)Nc1ccc(SC(F)F)cc1)c1ccccc1 (centres undefined) was tested, and the outcome was “inactive”. With CC(C)CC(c1nnnn1C1CCCCC1)N1CCN(c2ncccn2)CC1 (centres undefined) the outcome was “inactive”. With Cc1ccc(C(c2nnnn2CC2CCCO2)N2CCN(C)CC2)cc1 (centres undefined) the outcome was “inactive”. For CCC(=O)Nc1cc(C(=O)OCC(=O)c2ccccc2Cl)ccc1C, the outcome was “inactive”. O=C(NCc1ccc(Cl)cc1)c1ccccc1Oc1ccccc1 was tested, and the outcome was “inactive”. COC(Cc1nnc(SC)n1-c1ccc(Cl)cc1)OC was tested, and the outcome was “inactive”. With O=C(O)c1ccc(-n2c(-c3cc(-c4ccco4)[nH]n3)n[nH]c2=S)cc1 the outcome was “inactive”. CCOC(=O)CSc1nc2c(sc(=S)n2-c2ccccc2OC)c(=O)n1Cc1ccco1 was tested, and the outcome was “inactive”. CCCn1c(Sc2nc3c(c(=O)[nH]c(=O)n3C)n2CCC)nc2c1c(=O)[nH]c(=O)n2C was tested, and the outcome was “inactive”. In the case of CCC(C)n1cnc2c(c1=O)c1nc3ccccc3nc1n2-c1ccc2c(c1)OCCO2 (centres undefined), the outcome was “inactive”. With CCCn1nnnc1-c1cccc(Cl)c1 the outcome was “inactive”. COc1ccc(C(=O)CSc2nnc3n2CCCN3C(=O)Nc2ccccc2)cc1 was tested, and the outcome was “inactive”. In the case of CN(C)c1nc(N)nc(CSc2nc3c(c(=O)n(C)c(=O)n3C)n2Cc2ccccc2F)n1, the outcome was “inactive”. In the case of CC(=O)Nc1ccc(OCC(O)CNC2CCCC2)cc1 (centres undefined), the outcome was “inactive”. In the case of CC(=O)c1ccc(N2C(=NC(=O)C3CCCO3)SC3CS(=O)(=O)CC32)cc1 (centres undefined), the outcome was “inactive”. O=C(c1cc2ccccc2oc1=O)N1CCN(c2ccc(N3CCOCC3)nn2)CC1 was tested, and the outcome was “inactive”. COc1ccccc1C1NC(c2ccccc2OC)C(C)C(=O)C1C (centres undefined) was tested, and the outcome was “inactive”. For O=C(c1cccnc1NCc1ccc(F)cc1)N1CCOCC1, the outcome was “inactive”. In the case of CCOc1ccc(C2NC(=O)C(C#N)=C(S)N2c2ccc(OC)cc2)cc1OC (centres undefined), the outcome was “inactive”. CC1(CCc2ccc3c(c2)OCO3)NC(=O)c2ccccc2N1 (centres undefined) was tested, and the outcome was “inactive”. For O=C(COc1ccccc1C(=O)O)Nc1ccc(SC(F)F)cc1, the outcome was “inactive”. CCOC(=O)c1c(NC(=O)c2cccs2)sc(C)c1C was tested, and the outcome was “inactive”. For CCCc1cc(=O)[nH]c(SCC(=O)Nc2cc3c(cc2C(C)=O)OCO3)n1, the outcome was “inactive”. Cc1cc(NC(=O)CCC(=O)N(CCC(C)C)C(C(=O)NC2CCCC2)c2cccnc2)no1 (centres undefined) was tested, and the outcome was “inactive”.
